About 83,000 compounds went through this panel and 20% of them were active in at least one assay; those are over-represented in the sample as a whole.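 Results are percent growth after 48 hours of single-concentration exposure. 100 means growth as in untreated cells, lower positive values show inhibition; negative values down to -100 show cell death.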 Unmarked numbers belong to inactive results. Active and inactive are the calls of the source. Rule for the calls: active = growth percent below 10; inactive = the rest.

The test system of the test is NCI-H522 lung. As to the kind of experiment: NCI-60 one-dose screen, 48 h (100 = growth as untreated, 0 = no growth, -100 = all killed). Particulars: 10 µM unless noted.
As to `Clc1cccc(Nc2ncnc3ccc(-c4cnc5[nH]ccc5c4)cc23)c1`, the growth was 33.9%.

With `Nc1cc(C(=O)NC[C@H]2CN(c3ccc(N4CCC(C(=O)O)CC4)cc3)C(=O)O2)ccc1Cl`, the growth was 92%.

Turning to `N#CSCC1CC(O)(c2ccccc2)CC(c2ccc(F)cc2)O1` (stereo not given), the growth was -57% (active).

Turning to `CCOC(=O)c1ccc2c(c1)nc(-c1ccccc1)n2C1CCCCC1`, the growth is 73.6%.

For `Cc1cn(-c2cc(NC(=O)c3cncc(C#Cc4cnc(N)c5ncccc45)c3)cc(C(F)(F)F)c2)cn1`, the growth was 52.2%.

Take `CCN(CC)Cc1cc(C=C2C(=O)NC(=S)NC2=O)cc(OC)c1O`: the growth was 104%.

As for `COc1cc(/C=C/C(=O)c2ccc(F)cc2)ccc1OCCCCOc1ccc(/C=C/C(=O)c2c(C)nc3ccccc3c2C)cc1OC`, the growth was 59.1%.

Consider `O=C1/C(=C/c2cccc(F)c2)CN(C(=O)C(Cl)Cl)C/C1=C\c1cccc(F)c1`, for which the growth was -80.3% (active).

As for `N#Cc1ccc(O)c(C2=NCC(c3ccccc3)O2)c1` (stereo not given), the growth is -12.8% (active).

For `N=C(N)c1ccc(-c2ccc(-c3ccccc3)o2)cc1`, the growth is -82.6% (active).

As for `COC12C=C/C(=C(/C(=O)OCc3ccncc3)C(=O)CCCCCCCCC3(OC)C=C/C(=C(/C(=O)OCc4ccncc4)C(=O)CCCCCCCC1)O3)O2`, the growth is -41% (active).

`COC(=O)/C=C1/SC(=Nc2cccc(OC)c2)N(CCc2c[nH]c3ccc(O)cc23)C1=O`: the growth is 54.3%.

As to `Cn1ccnc1C(=O)/C=C/c1ccc(CC(=O)Nc2cc(C(F)(F)F)cc(C(F)(F)F)c2)cc1`, the growth was 77.4%.

For `CS(=O)(=O)Nc1cc(-c2ccc3ncnc(Nc4ccc5c(cnn5Cc5ccc(F)cc5)c4)c3c2)cnc1Cl`, the growth is 43.7%.

Turning to `CCSc1nc2scc(C)c2c(=O)[nH]1`, the growth is 94.6%.

Regarding `Fc1cccc(Oc2ccc(Nc3ncnc4ccc(OCCCN5CCOCC5)cc34)cc2Cl)c1`, the growth is 43.8%.

Turning to `O=C(Nc1cccc2ccccc12)NC1CC1`, the growth was 136%.

On to `Clc1ccc2c(NC3CCC(N4CCOCC4)CC3)ccnc2c1` (stereo not given), for which the growth is 80.8%.

For `Cc1cc(N2CCN(CCNc3ccnc4cc(Cl)ccc34)CC2)nc(N2CCOCC2)n1`, the growth is 76.5%.

`c1cnc2c(-c3nc4ccc5[nH]ncc5c4c4c3CCCC4)c[nH]c2c1`: the growth was -23.3% (active).

`O=C(O)c1ccc(-n2cc(/C=N/Nc3ccccc3)c(-c3ccc(F)cc3F)n2)cc1`: the growth is 26.6%.

Take `C=C(CBr)[C@@H]1CC[C@]2(C(=O)O)CC[C@]3(C)[C@H](CC[C@@H]4[C@@]5(C)CCC(=O)C(C)(C)[C@@H]5CC[C@]43C)[C@@H]12`: the growth is 46.5%.

Turning to `O=C(CSC(=S)n1cnnc1)NC(=O)c1ccccc1`, the growth is 92.4%.

On to `CC(C)(C)CC(C)(C)NC(=O)Nc1ncccc1OCc1ccccc1`, for which the growth was 70.7%.

In the case of `Oc1ccc(Cl)cc1/C=N\NC(=S)N/N=C/c1cc(Cl)ccc1O`, the growth was -7.22% (active).

`CCc1ncnc2c1ccn2C(C)c1ccc(OC)c(F)c1` (stereo not given): the growth was 43.3%.

As for `C/C(=N\O)c1ccc(Cl)cc1`, the growth was 105%.

For `CN(C)CCNC(=O)c1cc2c3cc(Cl)ccc3[nH]c2c2ncccc12`, the growth was 21.2%.

For the compound `O=C(/C=C/c1ccco1)Nc1ncc(Cc2cccc(C(F)(F)F)c2)s1`, the growth is -15% (active).

`Cc1cc(S(=O)(=O)/N=C(\N)n2nc(C)c(C)c2C)c(SCc2ccccc2)cc1Cl`: the growth was 17.2%.

`CN(c1cc2ncc(=O)[nH]c2cc1NC(N)=NCc1ccc(Cl)cc1)C1CCCCC1`: the growth was 30.5%.

As to `COc1cc(-c2nc3sccn3c2-c2ccnc(NCCNS(=O)(=O)c3ccccc3)n2)ccc1F`, the growth was 36.2%.

`O=C(Nc1cccc(-c2ccc(N3CCOCC3)nn2)c1)Nc1cccc(C(F)(F)F)c1`: the growth was 46.4%.

`COCCNC(=O)Nc1ccc2nc(-c3cccs3)c(-c3cccs3)nc2c1`: the growth is 76.6%.

With `O=C1/C=C/[C@@H](O)[C@@H]2C[C@@H](O)C[C@H]2/C=C/CCC[C@H](CCc2ccccc2)O1`, the growth was 7.89% (active).

For the compound `CC(=O)Oc1ccc(/C(=C(\C)c2ccc(Cl)cc2)c2ccc(OCCN3CCCCC3)cc2)cc1`, the growth was 21.2%.

For the compound `N#Cc1nc(-c2ccc(F)cc2)oc1S(=O)(=O)N1CCOCC1`, the growth was -33.8% (active).

Turning to `C#CCNC(=O)[C@H](CC)[C@H]1CC[C@H](C)[C@H]([C@@H](C)[C@H](O)[C@H](C)C(=O)[C@H](CC)C2O[C@]3(C=CC(=O)[C@]4(CC[C@@](C)([C@H]5CC[C@](O)(CC)[C@H](C)O5)O4)O3)[C@H](C)C[C@@H]2C)O1` (stereo not given in full), the growth is 32.3%.

Regarding `COc1ccc(CNc2c3ccccc3nc3ccccc23)cc1`, the growth was 53%.

Take `Clc1cc(Cl)c(Cl)c(-c2nnc(SCc3ccncc3Br)o2)c1`: the growth was 83.8%.

The values above are taken from PubChem BioAssay (NCI).
